Data on 4 sequences can be found in PMC11006913.

Residue numbers refer to the chain shown, from its start.

Test in all cases: PBM; 200 nM protein, PBS
Common to all, as to conditions: dsDNA, one strand shown

Assay [1] deals with HOXB4 (Homo sapiens, UniProt P17483 148-234).
The target of assay [2] is T1, VENTX (Homo sapiens, UniProt O95231 78-163, R121Q).
T1 sequence: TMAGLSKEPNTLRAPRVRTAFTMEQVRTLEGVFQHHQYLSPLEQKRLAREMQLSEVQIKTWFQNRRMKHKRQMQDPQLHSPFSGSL

The target in assay [3] is HOXA4 (Homo sapiens, UniProt Q00056 201-287, W262R).
Sequence of HOXA4 (Homo sapiens, UniProt Q00056 201-287, W262R) (Q00056 201-287 W262R): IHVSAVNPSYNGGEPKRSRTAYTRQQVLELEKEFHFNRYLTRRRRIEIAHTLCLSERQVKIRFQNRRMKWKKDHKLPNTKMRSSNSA
Assay [4] has as its target ALX4 (Homo sapiens, UniProt Q9H161 200-286).
In assay [5] the target is T2, PAX4 (Homo sapiens, UniProt O43316 9-242, R200K).
T2 sequence: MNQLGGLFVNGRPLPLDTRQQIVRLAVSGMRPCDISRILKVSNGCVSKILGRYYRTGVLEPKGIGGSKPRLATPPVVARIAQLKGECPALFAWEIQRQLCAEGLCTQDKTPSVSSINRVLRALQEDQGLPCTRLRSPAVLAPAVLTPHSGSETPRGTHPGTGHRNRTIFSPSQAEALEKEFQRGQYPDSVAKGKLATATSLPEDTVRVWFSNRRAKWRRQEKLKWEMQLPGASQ

For assay [6], the target named is PRRX1 (Homo sapiens, UniProt P54821 80-166, F113S).
Sequence of PRRX1 (Homo sapiens, UniProt P54821 80-166, F113S) (P54821 80-166 F113S): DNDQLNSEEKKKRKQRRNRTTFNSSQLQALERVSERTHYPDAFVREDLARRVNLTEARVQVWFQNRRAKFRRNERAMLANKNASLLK
The target in assay [7] is T3, VENTX (Homo sapiens, UniProt O95231 78-163, Y115F).
T3 sequence: T1 sequence with Y38F, Q44R

Assay [8] addresses HOXA2 (Homo sapiens, UniProt O43364 129-215, R185T).
Assay [9] has as its target HOXA4 (Homo sapiens, UniProt Q00056 201-287, R217L).
Assay [10] addresses HOXB4 (Homo sapiens, UniProt P17483 148-234, V174I).
Assay [11] addresses T4, PAX4 (Homo sapiens, UniProt O43316 9-242, R200Q).
T4 sequence: T2 sequence with K192Q

Assay [12] concerns the target T5, PAX4 (Homo sapiens, UniProt O43316 9-242, F177V).
T5 sequence: T2 sequence with F169V, K192R

Assay [13] has as its target HOXA4 (Homo sapiens, UniProt Q00056 201-287).
Assay [14] addresses MSX2 (Homo sapiens, UniProt P35548 130-214).
In assay [15] the target is T6, PAX4 (Homo sapiens, UniProt O43316 9-242, F177Y).
T6 sequence: T2 sequence with F169Y, K192R

The target in assay [16] is MSX2 (Homo sapiens, UniProt P35548 130-214, F161Y).
Sequence of MSX2 (Homo sapiens, UniProt P35548 130-214, F161Y) (P35548 130-214 F161Y): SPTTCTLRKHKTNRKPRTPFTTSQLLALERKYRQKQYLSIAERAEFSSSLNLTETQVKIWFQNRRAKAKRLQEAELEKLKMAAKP
The target in assay [17] is VAX1 (Homo sapiens, UniProt Q5SQQ9 86-172, T142I).
Sequence of VAX1 (Homo sapiens, UniProt Q5SQQ9 86-172, T142I) (Q5SQQ9 86-172 T142I): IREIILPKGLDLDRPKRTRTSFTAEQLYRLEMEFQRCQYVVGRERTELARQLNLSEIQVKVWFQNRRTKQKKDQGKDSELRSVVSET
The target in assay [18] is HOXA4 (Homo sapiens, UniProt Q00056 201-287, W262F).
Sequence of HOXA4 (Homo sapiens, UniProt Q00056 201-287, W262F) (Q00056 201-287 W262F): as the sequence (Q00056 201-287 W262R) above, with R62F counted along it
Assay [19] concerns the target PRRX1 (Homo sapiens, UniProt P54821 80-166).
For assay [20], the target named is VAX1 (Homo sapiens, UniProt Q5SQQ9 86-172, K157R).
Sequence of VAX1 (Homo sapiens, UniProt Q5SQQ9 86-172, K157R) (Q5SQQ9 86-172 K157R): as the sequence (Q5SQQ9 86-172 T142I) above, with I57T, K72R counted along it

Sequence of HOXA4 (Homo sapiens, UniProt Q00056 201-287) (Q00056 201-287): as the sequence (Q00056 201-287 W262R) above, with R62W counted along it
Sequence of PRRX1 (Homo sapiens, UniProt P54821 80-166) (P54821 80-166): as the sequence (P54821 80-166 F113S) above, with S34F counted along it
Sequence of ALX4 (Q9H161 200-286): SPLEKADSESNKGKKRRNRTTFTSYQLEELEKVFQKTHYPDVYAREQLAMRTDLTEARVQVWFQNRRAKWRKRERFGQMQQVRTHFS
Sequence of HOXA4 (Homo sapiens, UniProt Q00056 201-287, R217L) (Q00056 201-287 R217L): as the sequence (Q00056 201-287 W262R) above, with R17L, R62W counted along it
Sequence of MSX2 (Homo sapiens, UniProt P35548 130-214) (P35548 130-214): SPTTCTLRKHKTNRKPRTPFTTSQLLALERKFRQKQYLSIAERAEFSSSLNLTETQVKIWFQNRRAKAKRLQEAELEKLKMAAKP
Sequence of HOXA2 (O43364 129-215 R185T): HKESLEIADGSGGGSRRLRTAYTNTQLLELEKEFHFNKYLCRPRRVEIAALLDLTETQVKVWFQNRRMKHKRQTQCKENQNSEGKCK
Sequence of HOXB4 (Homo sapiens, UniProt P17483 148-234, V174I) (P17483 148-234 V174I): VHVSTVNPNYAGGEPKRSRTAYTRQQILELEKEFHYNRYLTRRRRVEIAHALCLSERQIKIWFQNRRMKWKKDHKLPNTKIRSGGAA
Sequence of HOXB4 (Homo sapiens, UniProt P17483 148-234) (P17483 148-234): as the sequence (P17483 148-234 V174I) above, with I27V counted along it

In the case of AATTAATT, the binding signal was 13.4 upbm affinity estimate (log intensity, higher = more binding, comparable within an allelic series) in [1]; 12.1 upbm affinity estimate (log intensity, higher = more binding, comparable within an allelic series) in assay [2]; 10.8 upbm affinity estimate (log intensity, higher = more binding, comparable within an allelic series) in [3]; 14.7 upbm affinity estimate (log intensity, higher = more binding, comparable within an allelic series) in assay [4]; 12.1 upbm affinity estimate (log intensity, higher = more binding, comparable within an allelic series) in assay [5]; 11.8 upbm affinity estimate (log intensity, higher = more binding, comparable within an allelic series) in [6]. The binding signal is 11.8 upbm affinity estimate (log intensity, higher = more binding, comparable within an allelic series) in [7]; 13.4 upbm affinity estimate (log intensity, higher = more binding, comparable within an allelic series) in assay [8]; 12.8 upbm affinity estimate (log intensity, higher = more binding, comparable within an allelic series) in assay [9]; 14.1 upbm affinity estimate (log intensity, higher = more binding, comparable within an allelic series) in [10]; 12.8 upbm affinity estimate (log intensity, higher = more binding, comparable within an allelic series) in assay [11]; 10.9 upbm affinity estimate (log intensity, higher = more binding, comparable within an allelic series) in assay [12]. Besides, the binding signal in [13] was 14 upbm affinity estimate (log intensity, higher = more binding, comparable within an allelic series); in assay [14] it was 14.1 upbm affinity estimate (log intensity, higher = more binding, comparable within an allelic series); in assay [15] it was 11.6 upbm affinity estimate (log intensity, higher = more binding, comparable within an allelic series); in [16], 13.8 upbm affinity estimate (log intensity, higher = more binding, comparable within an allelic series); in assay [17], 13.2 upbm affinity estimate (log intensity, higher = more binding, comparable within an allelic series); in assay [18], 12.2 upbm affinity estimate (log intensity, higher = more binding, comparable within an allelic series). Also, the binding signal in [19] was 13.6 upbm affinity estimate (log intensity, higher = more binding, comparable within an allelic series); in [20], 13.1 upbm affinity estimate (log intensity, higher = more binding, comparable within an allelic series).
For TAATTAAA, the binding signal in assay [1] was 13.3 upbm affinity estimate (log intensity, higher = more binding, comparable within an allelic series); in assay [2], 12.1 upbm affinity estimate (log intensity, higher = more binding, comparable within an allelic series); in assay [3], 10.8 upbm affinity estimate (log intensity, higher = more binding, comparable within an allelic series); in assay [4] it was 14.4 upbm affinity estimate (log intensity, higher = more binding, comparable within an allelic series); in assay [5] it was 12 upbm affinity estimate (log intensity, higher = more binding, comparable within an allelic series); in assay [6], 11.9 upbm affinity estimate (log intensity, higher = more binding, comparable within an allelic series). Also, the binding signal in assay [7] was 11.9 upbm affinity estimate (log intensity, higher = more binding, comparable within an allelic series); in assay [8] it was 13.5 upbm affinity estimate (log intensity, higher = more binding, comparable within an allelic series); in assay [9], 12.8 upbm affinity estimate (log intensity, higher = more binding, comparable within an allelic series); in assay [10], 14.1 upbm affinity estimate (log intensity, higher = more binding, comparable within an allelic series); in [11], 12.4 upbm affinity estimate (log intensity, higher = more binding, comparable within an allelic series); in assay [12] it was 11 upbm affinity estimate (log intensity, higher = more binding, comparable within an allelic series). For the same sequence, the binding signal in [13] is 14.1 upbm affinity estimate (log intensity, higher = more binding, comparable within an allelic series); in [14], 13.9 upbm affinity estimate (log intensity, higher = more binding, comparable within an allelic series); in [15], 11.3 upbm affinity estimate (log intensity, higher = more binding, comparable within an allelic series); in assay [16], 13.5 upbm affinity estimate (log intensity, higher = more binding, comparable within an allelic series); in assay [17], 13.4 upbm affinity estimate (log intensity, higher = more binding, comparable within an allelic series); in assay [18], 12.3 upbm affinity estimate (log intensity, higher = more binding, comparable within an allelic series). Further, the binding signal in assay [19] was 13.6 upbm affinity estimate (log intensity, higher = more binding, comparable within an allelic series); in [20], 13.4 upbm affinity estimate (log intensity, higher = more binding, comparable within an allelic series).
With GCAATTAA, the binding signal in assay [1] is 13.2 upbm affinity estimate (log intensity, higher = more binding, comparable within an allelic series); in assay [2] it was 12.2 upbm affinity estimate (log intensity, higher = more binding, comparable within an allelic series); in [3], 10.6 upbm affinity estimate (log intensity, higher = more binding, comparable within an allelic series); in [4], 13.8 upbm affinity estimate (log intensity, higher = more binding, comparable within an allelic series); in [6], 11.1 upbm affinity estimate (log intensity, higher = more binding, comparable within an allelic series); in assay [7] it was 11.9 upbm affinity estimate (log intensity, higher = more binding, comparable within an allelic series). Also, the binding signal in assay [8] was 13.2 upbm affinity estimate (log intensity, higher = more binding, comparable within an allelic series); in assay [9], 12.4 upbm affinity estimate (log intensity, higher = more binding, comparable within an allelic series); in [10] it was 13.9 upbm affinity estimate (log intensity, higher = more binding, comparable within an allelic series); in assay [11] it was 12 upbm affinity estimate (log intensity, higher = more binding, comparable within an allelic series); in [13], 13.9 upbm affinity estimate (log intensity, higher = more binding, comparable within an allelic series); in assay [14], 14.1 upbm affinity estimate (log intensity, higher = more binding, comparable within an allelic series). The binding signal in [16] was 13.7 upbm affinity estimate (log intensity, higher = more binding, comparable within an allelic series); in assay [17] it was 13.2 upbm affinity estimate (log intensity, higher = more binding, comparable within an allelic series); in assay [18] it was 11.8 upbm affinity estimate (log intensity, higher = more binding, comparable within an allelic series); in assay [19], 13.2 upbm affinity estimate (log intensity, higher = more binding, comparable within an allelic series); in assay [20] it was 12.9 upbm affinity estimate (log intensity, higher = more binding, comparable within an allelic series).
For the sequence CTAATTAA, the binding signal in [1] was 13.3 upbm affinity estimate (log intensity, higher = more binding, comparable within an allelic series); in assay [2], 12.7 upbm affinity estimate (log intensity, higher = more binding, comparable within an allelic series); in assay [3] it was 11 upbm affinity estimate (log intensity, higher = more binding, comparable within an allelic series); in [4] it was 14.4 upbm affinity estimate (log intensity, higher = more binding, comparable within an allelic series); in [5], 12.3 upbm affinity estimate (log intensity, higher = more binding, comparable within an allelic series); in assay [6] it was 12.1 upbm affinity estimate (log intensity, higher = more binding, comparable within an allelic series). Further, the binding signal in assay [7] is 12.4 upbm affinity estimate (log intensity, higher = more binding, comparable within an allelic series); in assay [8] it was 13.8 upbm affinity estimate (log intensity, higher = more binding, comparable within an allelic series); in assay [9], 12.9 upbm affinity estimate (log intensity, higher = more binding, comparable within an allelic series); in assay [10], 13.9 upbm affinity estimate (log intensity, higher = more binding, comparable within an allelic series); in assay [11], 12.9 upbm affinity estimate (log intensity, higher = more binding, comparable within an allelic series); in assay [12], 11.2 upbm affinity estimate (log intensity, higher = more binding, comparable within an allelic series). Further, the binding signal is 14.2 upbm affinity estimate (log intensity, higher = more binding, comparable within an allelic series) in [13]; 14.1 upbm affinity estimate (log intensity, higher = more binding, comparable within an allelic series) in assay [14]; 11.7 upbm affinity estimate (log intensity, higher = more binding, comparable within an allelic series) in assay [15]; 13.7 upbm affinity estimate (log intensity, higher = more binding, comparable within an allelic series) in assay [16]; 13.8 upbm affinity estimate (log intensity, higher = more binding, comparable within an allelic series) in [17]; 12.7 upbm affinity estimate (log intensity, higher = more binding, comparable within an allelic series) in assay [18]. Also, the binding signal was 13.7 upbm affinity estimate (log intensity, higher = more binding, comparable within an allelic series) in assay [19] and 13.8 upbm affinity estimate (log intensity, higher = more binding, comparable within an allelic series) in [20].
